Hit rate of the full screen: of about 360,000 compounds, about 6,000 (1.7%) were called active. Inconclusive results (about 8%) are left out. Calls come from the whole dose curve; as a rule, active = well fitted cell-killing curve with a large enough effect; inconclusive = small, poorly fitted or top-dose-only effect, or effect the other way; inactive = flat fitted curve, though single readings scatter. Shown is part of a subset that was picked to be rich in actives. Entries that show only a call come without a potency.
assay: qHTS for induction of synthetic lethality in tumor cells producing 2HG: qHTS for the HT-1080-NT fibrosarcoma cell line; settings: HT-1080-NT fibrosarcoma viability, CellTiter-Glo ATP luminescence, 48 h; series mostly up to 46.1 µM;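 note: NT is the 2HG producing partner of a matched IDH1 knockdown line; nearly all actives have a fitted effect of over 55% in size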
Procedure, shortened: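 Read-out is CellTiter-Glo luminescence after 10 minutes at room temperature, following 48 hours' compound treatment of HT-1080-NT cells (750 cells/well, RPMI, 5% FBS, 37 degrees C).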
Potency is the fitted concentration of half-maximal effect.

SMILES | Potency | activity, negative = less viability
COc1ccc(OC)c(NC(=O)C2CCCN2S(=O)(=O)c2ccc3c(c2)CC(C)N3C(C)=O)c1 (centres undefined) | inactive | –
CC(C)Oc1cc(F)ccc1-c1cc(C(=O)Nc2ccc(F)cc2)[nH]n1 | inactive | –
C=CCNC(=O)/C(=C\c1cccc([N+](=O)[O-])c1)NC(=O)c1ccccc1 | inactive | –
COc1cc(OC)cc(C(=O)N[C@H](C(=O)Nc2nc3ccccc3[nH]2)C(C)C)c1 | 1.16 µM (active) | –
COc1cccc(C(NC(C)=O)c2nc(-c3ccccc3OC)cs2)c1 (centres undefined) | inactive | –
O=C(Nc1ccc(F)cc1)C1CCN(C(=O)c2ccc([N+](=O)[O-])cc2)CC1 | inactive | –
Cc1ccc(S(=O)(=O)N2C[C@]3(O)C[C@@H]4C(=O)N(c5ccccc5)C(=O)[C@@H]4C[C@]3(OC(=O)NC3CC3)C2)cc1 | inactive | –
COc1ccc(S(=O)(=O)N2CCCCCC2)cc1NC(=O)Cc1ccc(OC)c(OC)c1 | inactive | –
C#CCOCCOCCOCCNc1nc(N2CCN(C(=O)Cn3cc(CCO)nn3)CC2)nc(N2CCN(C(=O)Cn3cc(CCCN=C(N)N)nn3)CC2)n1 | inactive | –
CCCOC(=O)c1[nH]c2c(c1C)C(=O)CC(c1cccs1)C2 (centres undefined) | 1.3 µM (active) | –
COC(=O)c1ccc(NCc2cc(O)ccc2O)cc1 | 16.4 µM (active) | –
CCNC(=O)C1(C)CCCN(C(=O)c2ccc3ccccc3n2)C1 (centres undefined) | inactive | –
CCCCNC(=O)C[C@@H]1C[C@@]2(C(=O)OCC)CCC=C2N(Cc2cccc3ccccc23)C1=O | inactive | –
CCOC(=O)C1(C)CCCN(C(=O)c2ccc(F)c(Cl)c2)C1 (centres undefined) | inactive | –
O=c1cc(CN2CCCCCCC2)c2c(ccc3ccccc32)o1 | inactive | –
O=C(Nc1cccc2ccccc12)NC1CC1 | inactive | –
OC[C@@H]1CN(C2CCCC2)C[C@H](n2cnc3c(NC4CCC4)ncnc32)O1 | inactive | –
CC(C)C1CC2=C(C(=O)OC(C)(C)O2)C(c2ccc(F)cc2)O1 (centres undefined) | inactive | –
O=C(CCc1ccccc1Cl)Nc1ccc(S(=O)(=O)Nc2nccs2)cc1 | inactive | –
CCOC(=O)N1CCN(C(=O)C2CCN(S(=O)(=O)c3cc(Cl)ccc3OCC)CC2)CC1 | inactive | –
NCCCCC(C(=O)O)N(C(=O)OCc1ccccc1)C(=O)OCc1ccccc1 (centres undefined) | inactive | –
O=c1oc2ccccc2cc1-c1csc(Nc2ccc(O)cc2)n1 | 14.6 µM (active) | –
COc1ccc(S(=O)(=O)N(C)C)cc1NC(=O)COC(=O)c1n[nH]c2ccccc12 | inactive | –
CCOC(=O)N1CCN(S(=O)(=O)c2ccc(OC)cc2)CC1 | inactive | –
CCOC(=O)C1=CCC(c2ccc(F)cc2)N(S(=O)(=O)c2ccc(C)cc2)C1 (centres undefined) | inactive | –

SMILES | Potency | activity, negative = less viability
CCCCN(CCCC)CCC(O)c1cc2c(Cl)cc(Cl)cc2c2cc(C(F)(F)F)ccc12 (centres undefined) | 14.6 µM (active) | –
COC(=O)CSC1=C(C#N)C(c2ccccc2OC)C(C(=O)OC)C(=O)N1 (centres undefined) | inactive | –
Cc1cccc(C=CC(=O)c2ccc(Cl)cc2)c1 | inactive | –
O=C(O)C1CCCN1c1nc(Cl)ccc1[N+](=O)[O-] (centres undefined) | inactive | –
O=C(Nc1nnc(C2CC2)s1)c1ccccn1 | 7.08 µM (active) | –
COc1cccc(-c2ccc3c(c2)N(Cc2ccccc2OC)C(=O)C(C)S3)c1 (centres undefined) | inactive | –
O=S1(=O)C[C@@H](N2CCN(CCO)CC2)[C@H](COCc2ccccc2)N1 | inactive | –
Cc1cc(C(=O)Nc2nnc(C3CC3)s2)c(C)s1 | – | -2.13% [at 9.24 µM] (inactive)
CC(CN1CCOCC1)OC(=O)c1ccc(Cl)cc1Cl (centres undefined) | inactive | –
O=C(CCl)N(Cc1cccc([N+](=O)[O-])c1)c1cccc(Cl)c1 | 6.51 µM (active) | –
COc1cccc(OCc2cc(C(=O)N3CCN(C(=O)c4ccco4)CC3)no2)c1 | inactive | –
CCc1ccccc1NC(=O)CSc1nnc([C@@H](NC(=O)OC(C)(C)C)C(C)CC)o1 (some centres undefined) | inactive | –
Cc1nc(C(F)(F)F)ccc1C(=O)N1CCC1(C)C(=O)NS(=O)(=O)c1ccccc1 (centres undefined) | inactive | –
NC(=O)CSc1nnc(NC(=O)c2ccc3ccccc3c2)s1 | inactive | –
Cc1ccnc(NC(=O)c2ccoc2C)c1 | inactive | –
COc1ccccc1Cc1c(-c2ccc(Cl)cc2)nc2ccc(Cl)cn12 | inactive | –
CCCCNC(=O)OC1CC2CC1[C@H]1CCCCN1C2=O (some centres undefined) | inactive | –
CS(=O)(=O)/C(C#N)=C/c1cccn1S(=O)(=O)c1ccc([N+](=O)[O-])cc1 | inactive | –
Oc1cc2c(cc1O)CN(C(=S)NCCc1ccc(Cl)cc1)CCC2 | 31.6 µM (active) | –
COc1ccc(CC(=O)Nc2sc(Cc3ccccc3)c(C)c2C(N)=O)cc1 | inactive | –
CN(Cc1ccc(C(F)(F)F)cc1)C(=O)[C@H]1O[C@@H](n2cnc3c(N)ncnc32)[C@H](O)[C@@H]1O | inactive | –
CC1(c2cccc(Br)c2)NC(=O)N(CC(=O)NCCC2=CCCCC2)C1=O (centres undefined) | inactive | –
CC(C)Nc1ncnc2c1ncn2[C@H]1CN(Cc2ccncc2)C[C@@H](CO)O1 | inactive | –
Cc1cc(NC(=O)CSc2nnnn2-c2ccc(F)cc2)no1 | inactive | –
CCCCCc1c(Cc2ccccc2)ncn1CCc1ccccc1OC | 18.4 µM (active) | –

SMILES | Potency | activity, negative = less viability
CC(=O)Nc1ccc(NC(=O)COC(=O)c2ccccc2C(=O)c2ccccc2)cc1 | inactive | –
COCC1CCCCN1C(=O)c1cc(COc2ccc(C)c(C)c2)on1 (centres undefined) | inactive | –
Cc1ccc(C(=O)N/C(=C/c2ccc(-c3cccc([N+](=O)[O-])c3)o2)C(=O)NCCCN(C)C)cc1 | 14.6 µM (active) | –
OC(c1ccccc1)c1nc(-c2cnc3ccccc3c2)cs1 (centres undefined) | inactive | –
Cc1ccccc1-c1nc(NC(C)C)nc2cc(-c3ccccc3)sc12 | inactive | –
CC1(C)OC(=O)C2=C(C[C@@H](C3CC3)O[C@H]2c2ccc(Cl)cc2)O1 | inactive | –
O=C1/C(=C\c2cccnc2)CN(Cc2ccccc2)C/C1=C\c1cccnc1 | 1.3 µM (active) | –
COc1cc(C(C)=O)ccc1OC(C)C(=O)Nc1ccc(S(=O)(=O)N2CCCC2)cc1 (centres undefined) | inactive | –
Clc1cc(-c2ccc(/C=N/n3cnnc3)o2)ccc1Br | inactive | –
COc1ccc2sc(-c3ccc(N(C)C)cc3)c(-c3ccc4cc[nH]c4c3)c2c1 | inactive | –
CCOC(=O)C1(C)CCCN(C(=O)c2cccc(Cl)c2)C1 (centres undefined) | inactive | –
COc1cccc(C(=O)Nc2nnc(S(=O)(=O)N3CCCCC3)s2)c1 | inactive | –
CCCCN(CCCC)CC(O)Cn1c2ccccc2c(=O)c2ccccc21 (centres undefined) | inactive | –
CCOC(=O)c1cc(NC(=O)c2cccnc2)ccn1 | inactive | –
c1ccc2c(NC3C4CC5CC(C4)CC3C5)nc(N3CCOCC3)nc2c1 (centres undefined) | 14.6 µM (active) | –
CNc1cnc(-c2cc(OC)c(OC)c(OC)c2)cn1 | inactive | –
CC(NC(=O)c1ccccc1)C(=O)Nc1ccccc1 (centres undefined) | inactive | –
CSc1nc2ccc(NC(=O)c3c(F)cccc3F)cc2s1 | inactive | –
COc1ccc(CS(=O)/C(Cl)=C(/Cl)C(=O)Nc2ccc(OC)nc2)cc1 (centres undefined) | 1.3 µM (active) | –
CC1(C(=O)Nc2ccccc2Br)CCN1C(=O)CC1CC1 (centres undefined) | inactive | –
Cc1c(CN2CCC(CO)(CCOc3ccccc3)CC2)[nH]c2ccc(Cl)cc12 | 25.9 µM (active) | –
CSc1nc(N(C)NC(=O)c2cccc(C)c2)c2ccccc2n1 | 0.13 µM (active) | –
O=c1cc(-c2ccccc2)[nH]c2cc(F)ccc12 | 2.59 µM (active) | –
COc1ccc(NC(=O)CNC(=O)Cc2ccccc2)cc1OC | inactive | –
Cc1ccc(-c2c(N)nc3ncccn23)cc1 | inactive | –

SMILES | Potency | activity, negative = less viability
CC1(C(=O)NS(=O)(=O)c2ccccc2)CCN1C(=O)C/C=C/c1ccccc1 (centres undefined) | inactive | –
COc1ccc(C(C(=O)Nc2c(C)cccc2C)N2CCN(c3ccc(C)cc3)CC2)cc1 (centres undefined) | inactive | –
CC1(C)CCSC(/C=C/c2ccccc2)=N1 | 23.1 µM (active) | –
COCC(C)NC(=O)COc1nncc2ccccc12 (centres undefined) | inactive | –
CCN1CCN(CCNC(=O)c2ccc3c(c2)NC(=O)/C(=C\c2cccc(Cl)c2)S3)CC1 | inactive | –
O=C(NCC(O)c1nc2ccccc2[nH]1)c1ccc(Br)cc1 (centres undefined) | inactive | –
COCCNC(=O)c1ccc(Cn2c(SCC(=O)NCC3CCCO3)nc3ccc(Br)cc3c2=O)cc1 (centres undefined) | inactive | –
Cc1cc2nc(-c3ccco3)c(Cc3cccc(F)c3)n2c(C)c1Br | 20.6 µM (active) | –
COc1ccc(C2=NOC(C(=O)NCc3ccco3)C2)cc1OC (centres undefined) | 6.31 µM (active) | –
O=C(Nc1cccc(Cc2ccccc2)c1)Nc1ccc2nc([C@@H]3O[C@H](CO)[C@@H](O)[C@H](O)[C@H]3O)[nH]c2c1 | inactive | –
COc1ccc(CC(N)c2csc(NC(=O)Nc3ccc(C(C)C)cc3)n2)cc1 (centres undefined) | 18.4 µM (active) | –
Cc1ccc(S(=O)(=O)N[C@H]2CCC[C@@H]2O)cc1 | inactive | –
CC1(C)OC(=O)C2=C(CC(c3ccccc3)OC2CCc2ccccc2)O1 (centres undefined) | inactive | –
CCOc1cc(-c2cc(-c3ccc(NC(C)=O)cc3)nc(N)c2C#N)ccc1O | inactive | –
COc1cccc(-n2nc(C(=O)N3CCN(Cc4ccccc4)CC3)c3ccccc3c2=O)c1 | inactive | –
CCNC(=O)C1(C)CCCN(C(=O)c2c(C)noc2C)C1 (centres undefined) | inactive | –
COc1cc(C2C(C#N)=C(N)Oc3n[nH]c(-c4ccccn4)c32)cc(OC)c1OC (centres undefined) | inactive | –
COc1ccc(CC(NC(C)=O)C(=O)NC2CCN(C(=O)C3CC3)CC2)cc1OC (centres undefined) | inactive | –
COc1cc(C)c(CN2CCN(C(=O)CCC(=O)c3ccc(C)s3)CC2)cc1OC | inactive | –
Clc1cccc(Cl)c1OCCOCCNCc1ccccc1 | inactive | –
O=C(CSc1ccccc1)Nc1nnc(/C=C/c2ccccc2)s1 | 23.1 µM (active) | –
Nc1c(C(=O)Nc2ccc3c(c2)OCCO3)nnn1Cc1ccccc1 | inactive | –
CC(=O)C1C(c2cccc(Oc3ccccc3)c2)NC(=O)NC1(O)C(F)(F)F (centres undefined) | inactive | –
CC1(C(=O)O)CCCN(C(=O)/C=C/c2ccccc2)C1 (centres undefined) | inactive | –
